# Results published in PubChem BioAssay AID1645857 (Buhrlage Lab, Dana-Farber Cancer Institute and Novartis …, 2021).
# About 1,400 (3%) of roughly 47,000 compounds were called active. Only a selection was taken, and actives are over-represented in it overall. Values without a mark were called inactive. Cut-off read from the data, not from the text of the source: active = inhibition above about 30%; inactive = the rest.
# Molecular target: Ubiquitin carboxyl-terminal hydrolase 28 (Homo sapiens) (UniProt Q96RU2)
# Assay: inhibitors of human USP28 deubiquitinase (AID 1645857)
# Settings: purified USP28, Ub-rhodamine cleavage fluorescence, 30 min; at 25 µM; active compounds read high
# Chain of Ubiquitin carboxyl-terminal hydrolase 28 (Homo sapiens) (Q96RU2 whole entry, looked up): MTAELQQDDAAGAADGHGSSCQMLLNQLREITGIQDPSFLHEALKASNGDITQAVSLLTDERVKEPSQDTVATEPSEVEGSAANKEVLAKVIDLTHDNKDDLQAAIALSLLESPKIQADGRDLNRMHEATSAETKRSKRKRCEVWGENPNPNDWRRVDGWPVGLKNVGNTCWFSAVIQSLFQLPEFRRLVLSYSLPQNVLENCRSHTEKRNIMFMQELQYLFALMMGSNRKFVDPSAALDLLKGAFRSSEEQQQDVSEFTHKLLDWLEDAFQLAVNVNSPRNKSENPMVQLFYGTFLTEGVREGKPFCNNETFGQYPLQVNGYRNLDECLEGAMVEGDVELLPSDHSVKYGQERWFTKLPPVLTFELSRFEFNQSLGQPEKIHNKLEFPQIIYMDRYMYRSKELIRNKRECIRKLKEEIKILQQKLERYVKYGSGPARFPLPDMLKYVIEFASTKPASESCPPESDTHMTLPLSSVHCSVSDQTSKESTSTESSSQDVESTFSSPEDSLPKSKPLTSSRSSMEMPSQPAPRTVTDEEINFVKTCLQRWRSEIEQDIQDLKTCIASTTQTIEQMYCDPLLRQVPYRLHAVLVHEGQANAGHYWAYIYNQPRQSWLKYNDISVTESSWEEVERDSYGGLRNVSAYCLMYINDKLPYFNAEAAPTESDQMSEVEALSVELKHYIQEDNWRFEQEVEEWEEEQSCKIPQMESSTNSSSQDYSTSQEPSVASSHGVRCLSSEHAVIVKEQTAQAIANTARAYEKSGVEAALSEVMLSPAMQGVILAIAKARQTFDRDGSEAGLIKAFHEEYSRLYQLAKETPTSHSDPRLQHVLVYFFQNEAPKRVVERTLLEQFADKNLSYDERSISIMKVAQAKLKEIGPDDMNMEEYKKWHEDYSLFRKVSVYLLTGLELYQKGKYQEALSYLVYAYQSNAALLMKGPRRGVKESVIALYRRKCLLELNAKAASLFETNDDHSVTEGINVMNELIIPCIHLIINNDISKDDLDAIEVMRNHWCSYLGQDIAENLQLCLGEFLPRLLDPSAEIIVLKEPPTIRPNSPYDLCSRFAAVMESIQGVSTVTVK
row,Compound,inhibition
1,COc1cc(N2CC[C@@H]3[C@@H]2CCN3Cc2cccnc2)ncn1,-13.3%
2,CC(C)(C)n1cc(C(=O)NCC(=O)Nc2ccc(Br)cc2)cn1,1.73%
3,Cc1noc(C)c1CN1CCO[C@H]2C(Cn3cccn3)CC[C@@H]21 (stereo not given in full),-2.14%
4,O=C1CSC(c2ccc(F)cc2)c2c(-c3ccccc3)nn(-c3ccccc3)c2N1 (stereo not given),35.2% (active)
5,O=C(CCCn1c(=O)[nH]c2cc(Cl)ccc2c1=O)N1CCC2(CC1)OCCO2,15%
